This is an account of results in PubChem BioAssay (NCI).

Among the test systems are T-47D breast; BT-549 breast; MDA-MB-435 melanoma; SW-620 colon; MCF7 breast; HCT-116 colon; HCC-2998 colon; KM12 colon.
What all share (experiment): NCI-60 one-dose screen, 48 h (100 = growth as untreated, 0 = no growth, -100 = all killed)
Conditions in all cases: 10 µM unless noted

About 83,000 compounds went through this panel and 20% of them were active in at least one assay; those are over-represented in the sample as a whole.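 Cells were grown in 96-well plates and exposed to the test compound at a single concentration for 48 hours; results are reported as percent growth, with values below 10 considered active.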 Values without a mark were called inactive. Active and inactive are the calls of the source.

For the compound `CN(C)c1ncnc2c1ncn2C1CCCCO1` (stereo not given), the growth was 105% with T-47D breast; 101% in the assay with BT-549 breast; 111% with MDA-MB-435 melanoma; 106% in the assay on SW-620 colon; 96.6% in the assay on MCF7 breast; 104% in the assay on HCT-116 colon. For the same compound, the figures for the growth in the assay with HCC-2998 colon and in the assay with KM12 colon were 96.7% and 112%, respectively.

As for `COC(=O)N/N=C/c1coc2ccc(Cl)cc2c1=O`, the growth in the assay on T-47D breast was 83%; in the assay with BT-549 breast, 82.5%; with MDA-MB-435 melanoma, 103%; with SW-620 colon, 101%; with MCF7 breast, 88.9%; in the assay on HCT-116 colon, 95.5%. Further, the results for the growth in the assay with HCC-2998 colon and in the assay with KM12 colon were 101% and 94%, respectively.

For `O=C(Nc1ccccc1S)c1ccccc1`, the growth in the assay with T-47D breast was 105%; in the assay on BT-549 breast it was 99.9%; with MDA-MB-435 melanoma, 101%; in the assay on SW-620 colon it was 98.5%; in the assay on MCF7 breast it was 91.1%; in the assay with HCT-116 colon, 96.2%. In addition, the growth in the assay on HCC-2998 colon is 109%; with KM12 colon, 104%.

As to `N#CC1c2ccccc2C=CN1C(=O)N(c1ccccc1)c1ccccc1` (stereo not given), the growth in the assay with T-47D breast is -1.33% (active); in the assay on BT-549 breast it was 74.1%; in the assay with MDA-MB-435 melanoma, 58.7%; in the assay on SW-620 colon, 21.8%; in the assay with MCF7 breast it was 49.9%; in the assay with HCT-116 colon, 26.5%. The growth in the assay on HCC-2998 colon was 96.8%; in the assay on KM12 colon it was 102%.

Turning to `COc1cc(C(=O)c2cc3c(cc2C)OCO3)cc(OC)c1OC`, the growth with T-47D breast is 58.2%; with BT-549 breast it was 68.3%; in the assay on MDA-MB-435 melanoma it was -49% (active); in the assay on SW-620 colon, 25.6%; in the assay on MCF7 breast, 13.6%; in the assay on HCT-116 colon, 15.9%. Moreover, the growth in the assay with HCC-2998 colon is 10.1%; with KM12 colon, 16.5%.

Turning to `O=c1oc2c(cc1-c1ccc([N+](=O)[O-])cc1)C(O)Oc1ccccc1-2` (stereo not given), the growth with T-47D breast is 75.3%; in the assay with BT-549 breast, 97.1%; in the assay with MDA-MB-435 melanoma, 89.3%; with SW-620 colon, 91.9%; with MCF7 breast, 90.8%; with HCT-116 colon it was 94.8%. The growth is 94.3% in the assay on HCC-2998 colon and 95.4% in the assay with KM12 colon.

`COc1ccc2c3c(ccc2c1)C(=O)/C(=C\O)CC3`: the growth in the assay with T-47D breast was 80.8%; with BT-549 breast, 105%; in the assay with MDA-MB-435 melanoma, 111%; in the assay on SW-620 colon, 105%; in the assay with MCF7 breast it was 102%; in the assay with HCT-116 colon, 88.1%. For the same compound, the results for the growth in the assay with HCC-2998 colon and with KM12 colon were 104% and 99.5%, respectively.

Take `N/C(=N\C(N)=N\c1nc2ccccc2s1)c1ccnc(Cl)c1`: the growth in the assay on T-47D breast is 60.8%; in the assay with BT-549 breast, 38%; in the assay on MDA-MB-435 melanoma it was -34.9% (active); in the assay on SW-620 colon it was 16.8%; with MCF7 breast, 31.5%; with HCT-116 colon, 31.7%. Moreover, the growth in the assay on HCC-2998 colon is 62.7%; with KM12 colon, 32%.

In the case of `NS(=O)(=O)c1cc2c(cc1Cl)NC=NS2(=O)=O`, the growth with T-47D breast is 97.7%; in the assay with BT-549 breast, 95.9%; in the assay on MDA-MB-435 melanoma, 102%; in the assay with SW-620 colon it was 111%; in the assay with MCF7 breast, 96.9%; with HCT-116 colon, 98%. Besides, the figures for the growth in the assay on HCC-2998 colon and in the assay on KM12 colon were 93.4% and 106%, respectively.

Turning to `COc1ccc(OC)c(CCn2cncc2-c2c[nH]c3cc(Br)ccc23)c1`, the growth was 6.48% (active) in the assay with T-47D breast; 14.1% with BT-549 breast; 11.8% in the assay on MDA-MB-435 melanoma; 33.7% in the assay with SW-620 colon; 17.2% in the assay on MCF7 breast; 23.6% in the assay on HCT-116 colon. The growth with HCC-2998 colon is 69.6%; in the assay on KM12 colon, 41.7%.

Turning to `COc1cc(/C=C/C(=O)CC(=O)/C=C/c2ccc(OC(=O)C3C4CC5CC(C4)CC3C5)c(OC)c2)ccc1OC(=O)C1C2CC3CC(C2)CC1C3` (stereo not given), the growth in the assay with T-47D breast was 99.4%; with BT-549 breast, 108%; with MDA-MB-435 melanoma, 112%; in the assay on SW-620 colon, 113%; in the assay on MCF7 breast, 110%; in the assay with HCT-116 colon, 93%. Also, the growth with HCC-2998 colon is 98.8%; with KM12 colon, 107%.

As to `COc1ccc(C(=O)COc2ccc(/C=C3\Oc4ccc5ccccc5c4C3=O)cc2)cc1`, the growth in the assay with T-47D breast is 55.8%; with BT-549 breast it was 45.1%; in the assay on MDA-MB-435 melanoma, 101%; with SW-620 colon, 94.6%; with MCF7 breast it was 36.3%; with HCT-116 colon, 85.9%. In addition, the results for the growth with HCC-2998 colon and in the assay with KM12 colon were 97.9% and 90.9%, respectively.

Consider `COC(=O)C1CCN(S(=O)(=O)c2ccc(-c3ccccc3)cc2)CC1`, for which the growth with T-47D breast is 102%; with BT-549 breast, 129%; in the assay with MDA-MB-435 melanoma it was 111%; in the assay with SW-620 colon, 102%; in the assay on MCF7 breast it was 99.7%; in the assay on HCT-116 colon it was 115%. For the same compound, the growth in the assay on HCC-2998 colon is 103%; with KM12 colon it was 102%.

For `Nc1nc(Nc2ccccc2SSc2ccccc2Nc2nc(N)nc(C(Cl)(Cl)Cl)n2)nc(C(Cl)(Cl)Cl)n1`, the growth was 15.7% in the assay on T-47D breast; 54.2% in the assay on BT-549 breast; 82.9% in the assay with MDA-MB-435 melanoma; 68.1% with SW-620 colon; 75.7% in the assay on MCF7 breast; 45.8% with HCT-116 colon. The growth in the assay on HCC-2998 colon was 111%; in the assay with KM12 colon, 43.4%.

On to `COc1ccc2[nH]c(=O)c(CNc3ccc(Nc4nccc(-c5ccc(Cl)cc5)n4)cc3)cc2c1`, for which the growth in the assay on T-47D breast is 65.9%; in the assay on BT-549 breast, 104%; with MDA-MB-435 melanoma, 104%; in the assay with SW-620 colon it was 105%; in the assay on MCF7 breast, 71.8%; in the assay on HCT-116 colon it was 91.1%. Moreover, the growth in the assay with HCC-2998 colon is 106%; in the assay on KM12 colon, 85.4%.
